This is an account of results in PubChem BioAssay AID1359 (The Scripps Research Institute Molecular Screening Center, 2008).

SMILES strings stand for the structures. Out of some 220,000 compounds screened, about 970 (0.44%) were called active. Rule as the data show it: active = activation above about 27%; inactive = the rest. The sample as a whole holds a higher share of actives than the screen did.

The target of the assay is Neuropeptide Y receptor type 2 (Homo sapiens) (UniProt P49146). Kind of assay: NPY-Y2 potentiators or agonists, primary screen, cell-based (AID 1359).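 Also: cells stimulated with NPY near EC25 plus isoproterenol at EC100; 0% = vehicle plus submaximal agonist and 100% = vehicle plus saturating agonist.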 The settings on record: cells expressing NPY-Y2, potentiator/agonist read-out; at 3.6 µM; active compounds read high.
Neuropeptide Y receptor type 2 (Homo sapiens), sequence (P49146 whole entry, looked up): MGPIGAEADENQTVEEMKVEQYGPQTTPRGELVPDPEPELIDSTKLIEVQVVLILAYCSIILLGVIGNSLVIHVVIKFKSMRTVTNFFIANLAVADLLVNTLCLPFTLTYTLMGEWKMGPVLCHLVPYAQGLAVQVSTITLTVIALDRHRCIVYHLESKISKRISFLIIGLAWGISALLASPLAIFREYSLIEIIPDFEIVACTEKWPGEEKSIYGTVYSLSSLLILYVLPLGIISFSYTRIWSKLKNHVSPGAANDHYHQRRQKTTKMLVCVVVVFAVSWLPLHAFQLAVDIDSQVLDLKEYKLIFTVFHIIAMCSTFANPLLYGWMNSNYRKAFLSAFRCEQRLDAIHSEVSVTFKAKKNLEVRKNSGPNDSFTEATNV
As to `CC1(C)Cc2c(C#N)c(N3CCNCC3)nc(-c3ccco3)c2CS1`, the activation is 54.8% (active). With `Cn1c(O)c(C(=Nc2ccc(F)cc2)c2ccccc2)c(=O)n(C)c1=O`, the activation was -10.2% (inactive).

In the case of `CCCCCCCCCCCCn1ccc(=N)cc1`, the activation is -3.31% (inactive). The value for `CCN1CC2C3CCC(C)(O3)C2C1` (stereo not given) was 3.85% (inactive). As for `CN(C)P(=S)(Nc1ccccc1)C(Cl)(Cl)Cl` (stereo not given), the activation is 3.95% (inactive).
